Activity calls are given as the source filed them. How the source made its calls: active means hit-call score of the fitted dose curve at least 0.9, where 1 is the maximum; inactive means score below 0.9.
read-out: Broad substrate specificity ATP-binding cassette transporter ABCG2 (Homo sapiens) (UniProt Q9UNQ0); experiment: LTEA_HepaRG_ABCG2: Life Technologies and Expression Analysis (LTEA) Assay for ABC Transporter (ABCG2) using HepaRG (AID 2283465); settings: mRNA level, 48 h; actives raise or lower the signal
Procedure: LTEA_HepaRG is a cell based, multiplexed-readout assay that uses HepaRG, a human liver cell line, with measurements taken at 48 hours after chemical dosing on a 96-well plate.LTEA_HepaRG_ABCG2 is one of 102 assay component(s) measured in the LTEA HepaRG cell culture assay. It is a marker of Steatosis/NR mediated transport.Data from the assay component LTEA_HepaRG_ABCG2 was analyzed into 1 endpoint. This assay endpoint, LTEA_HepaRG_ABCG2, was analyzed with bidirectional fitting relative to DMSO as the negative control and baseline of activity. Using a type of inducible reporter, measures of mRNA induction for gain or loss-of-signal activity can be used to understand regulation of transcription factor activity. To generalize the intended target to other relatable targets, this assay endpoint is annotated to the transporter intended target family, where the subfamily is ABC transporter.
A total of 1060 chemcials from the ToxCast library were tested in eight-point concentration-response experiments. Cell culture and cytotoxicity assays were conducted at Thermo Fisher Scientific's Custom Services facility (Madison, WI). A single lot of human HepaRG cells (Thermo Fisher Scientific, Frederick, MD) was used for the cell culture experiments. 96-well format collagen type I coated plates of human HepaRG cells were prepared using established methods. Briefly, cryopreserved HepaRG cells were thawed, plated at a density of approximately 100,000 cells/well in HepaRG Thaw, Plate, and General Purpose media (HPRG770, Thermo Fisher Scientific), and incubated for 48 hours. 0.5% DMSO was selected as vehicle control to balance the requisite need of DMSO in HepaRG cultures to maintain differentiation (for example, baseline metabolism, proportions of hepatocytes vs. cholangiocytes), while enabling further hepatic receptor pathway activation (for example, PXR and CAR) in response to chemical exposure. 48 hours after plating, the culture medium was replaced with HepaRG Serum-Free Incudtion Media. Cells were exposed to each test chemical in duplicate and maintained in CO2 incubators for another 48 hours. Chemical plates were thawed to room temperature and 200x concentrations of treatment groups were prepared. 8-point conentration-reponse curves were made with the highest exposure at 100 uM, followed by half-log dilutions, all in 0.5% DMSO. Each test plate contained variouse controls, induction positive controls (1mM phenobarbital), cytotoxicity positive controls ([…] aflatoxin B1), vehicle controls (0.5% DMSO), and total lysis controls (0.5% DMSO). Cell morphology images were taken using an Essen IncuCyte FLR automated microscope, with six 96-well plates imaged in about 24 minutes. Images were captured and exported and JPEG files. Spent culture media was transfered to black-well plates for the LDH assay, and remaining media was sorted at -80 C for later use. Cells were treated with RLT buffer and frozen until shipped for gene expression analysis. Total RNA was isolated from the cell suspension in 75 uL of Buffer RLT (Qiagen, Germantown, MD 20874) by Quintiles/Expression Analysis (Durham, NC) using a custom isolation procedure. Total RNA from each plate well was transferred to a preamplification plate. Fluidigm's 96.96 Dynamic ArrayTM (Fluidigm, Amsterdam, the Netherlands) technology was used for gene expression analyses by quantitative reverse transcription polymerase chain reaction (qRT-PCR, performed by Quintiles/Expression Analysis, Durham, NC)89. Standard TaqManTM Assays (Applied Biosystems/ThermoFisher Scientific, Foster City, CA) were used to assess the expression of 93 genes selected based on their selectivity and sensitivity to important hepatic receptors known to be modulated by environmental chemicals; importance in human hepatocyte functionality; and hepatotoxicity. […]

Broad substrate specificity ATP-binding cassette transporter ABCG2 (Homo sapiens), sequence (Q9UNQ0 whole entry, looked up): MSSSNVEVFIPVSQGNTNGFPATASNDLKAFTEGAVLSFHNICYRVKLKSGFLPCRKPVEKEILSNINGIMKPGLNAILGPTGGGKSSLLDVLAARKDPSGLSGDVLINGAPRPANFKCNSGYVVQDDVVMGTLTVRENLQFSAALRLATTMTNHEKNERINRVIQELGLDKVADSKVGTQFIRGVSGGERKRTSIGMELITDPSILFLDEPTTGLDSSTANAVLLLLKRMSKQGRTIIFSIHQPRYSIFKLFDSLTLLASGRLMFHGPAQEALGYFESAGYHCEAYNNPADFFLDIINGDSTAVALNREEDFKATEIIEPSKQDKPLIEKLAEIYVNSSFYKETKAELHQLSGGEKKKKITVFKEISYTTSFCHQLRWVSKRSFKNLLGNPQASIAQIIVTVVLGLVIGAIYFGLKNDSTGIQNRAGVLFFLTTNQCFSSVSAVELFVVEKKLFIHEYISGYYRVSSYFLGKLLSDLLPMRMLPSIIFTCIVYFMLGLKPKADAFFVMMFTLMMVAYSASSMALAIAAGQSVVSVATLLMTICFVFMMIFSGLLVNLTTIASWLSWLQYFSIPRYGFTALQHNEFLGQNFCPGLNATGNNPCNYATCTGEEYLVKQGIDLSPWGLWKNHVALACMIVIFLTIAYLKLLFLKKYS

Structure (SMILES) | outcome | AC50
CCCCCCCCCCCC(=O)OC | inactive | 
CCCCCCCCCCCCCCCCCC(=O)O | inactive | 
COC(=O)c1ccc(O)cc1 | inactive | 
Cc1nc(-c2ccc3c(c2)CCN(CCC2CCC(NC(=O)/C=C/c4ccc(F)cc4)CC2)CC3)no1 (stereo not given) | inactive | 
CCOC(=O)C(C)(C)Oc1ccc(Cl)cc1 | inactive | 
Cc1ccc(C)c(C)c1 | inactive | 
Cc1ccccc1Cl | inactive | 
CCCCCCCCCCCCCO | inactive | 
CC1(C)NC(=O)NC1=O | inactive | 
CCc1c(C(=O)NN2CCCCC2)nn(-c2ccc(Cl)cc2Cl)c1-c1ccc(Br)cc1 |  | 50 µM (active)
Cc1ccc(C(C)C)c(O)c1 | inactive | 
CCCCCCCCCCCCCCCC | inactive | 
CC1=C(/C=C/C(C)=C/C=C/C(C)=C/CO)C(C)(C)CCC1 |  | 52.2 µM (active)
NCCO | inactive | 
Cc1cccc([N+](=O)[O-])c1C | inactive | 
Cc1ccc2ncccc2c1 | inactive | 
CN1CCCC1=O | inactive | 
CCCCCCCC=O | inactive | 
CC1(C)CC(N=C=O)CC(C)(CN=C=O)C1 (stereo not given) | inactive | 
NC(=O)Cn1c(=O)cc(CCN2CCN(c3nccc4sccc34)CC2)c2ccc(F)cc21 | inactive | 

Structure (SMILES) | outcome | AC50
CC(CO)OC(C)CO (stereo not given) (tested in a mixture with another compound) | inactive | 
Cc1cccc(C)c1O | inactive | 
O=[N+]([O-])C(CO)(CO)CO | inactive | 
CCCCCCCCCCC | inactive | 
Cc1cc(=O)[nH]c(=S)[nH]1 | inactive | 
Cc1ccc(Cl)cc1 | inactive | 
CC(=O)C(C)=CC1C(C)=CCCC1(C)C (stereo not given) | inactive | 
COc1cc(S(=O)(=O)O)c(C)cc1N=Nc1c(O)ccc2cc(S(=O)(=O)O)ccc12 | inactive | 
Cc1nc(C)nc(N2C[C@@H](C)N(c3ccnc([C@@H](C)O)n3)[C@@H](C)C2)n1 | inactive | 
COc1ccc(C)cc1N | inactive | 
Cc1cc(NC(=O)C(=O)O)cc(C)c1Oc1ccc(O)c2c1CCC2 | inactive | 
Cc1c(C(=O)O)c(O)cc2c1C(=O)c1c(O)c([C@@H]3O[C@H](CO)[C@@H](O)[C@H](O)[C@H]3O)c(O)c(O)c1C2=O | inactive | 
CCCCOC(=O)CCCCCCCCC(=O)OCCCC | inactive | 
C=CCc1ccc(O)c(OC)c1 | inactive | 
Oc1ccc2ccccc2c1N=Nc1ccccc1 |  | 30.3 µM (active)
O=C(O)Cc1ccccc1Nc1c(Cl)cccc1Cl | inactive | 
COc1cc(C=O)ccc1O | inactive | 
CC(=O)OCCOCCOCCOC(C)=O | inactive | 
CNC(=O)[C@H]1O[C@@H](n2cnc3c(NCc4cc(Cl)ccc4OCc4cc(C)no4)ncnc32)[C@H](O)[C@@H]1N | inactive | 
FC(F)(F)C(F)(F)C(F)(F)C(F)(F)C(F)(F)C(F)(F)CCI | inactive | 

— PubChem BioAssay (EPA / NIEHS)
